Most compounds without a hit are left out; they make up all but 9% or so of the library.
ALDH1A1 block = qHTS Assay for Inhibitors of Aldehyde Dehydrogenase 1 (ALDH1A1); Aldehyde dehydrogenase 1A1 (Homo sapiens), P00352; Potency, µM (highest dose often 75.3 µM), without a hit: top-dose activity, negative = inhibition, usual class: inhibitors; Purified ALDH1A1, NADH fluorescence, propionaldehyde substrate; AID 1030, 2008; 7.3% of 220,000 active; active means well fitted inhibition curve with a large enough effect, not every such curve was filed as active; inconclusive means small, poorly fitted or top-dose-only effect, or another doubt; inactive means no such curve, though single readings can be large or run the other way;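 further: plate controls were no enzyme wells and a reference inhibitor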
Target sequence (P00352 whole entry, looked up): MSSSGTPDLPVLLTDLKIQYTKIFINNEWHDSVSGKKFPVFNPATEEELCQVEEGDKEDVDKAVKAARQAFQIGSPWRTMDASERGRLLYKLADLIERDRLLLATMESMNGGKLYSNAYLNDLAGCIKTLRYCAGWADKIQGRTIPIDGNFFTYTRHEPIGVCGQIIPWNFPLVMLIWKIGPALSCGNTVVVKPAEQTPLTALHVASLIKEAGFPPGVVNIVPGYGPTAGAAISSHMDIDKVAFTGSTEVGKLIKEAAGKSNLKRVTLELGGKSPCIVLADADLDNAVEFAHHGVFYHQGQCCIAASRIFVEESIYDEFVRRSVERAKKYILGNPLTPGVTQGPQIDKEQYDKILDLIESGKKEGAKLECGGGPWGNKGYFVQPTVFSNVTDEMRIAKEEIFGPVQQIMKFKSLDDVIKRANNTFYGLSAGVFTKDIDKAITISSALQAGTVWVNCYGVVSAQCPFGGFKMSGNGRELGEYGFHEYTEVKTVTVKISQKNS
HPGD block = qHTS Assay for Inhibitors of HPGD (15-Hydroxyprostaglandin Dehydrogenase). 15-hydroxyprostaglandin dehydrogenase [NAD(+)] (Homo sapiens), P15428. purified HPGD, NADH fluorescence kinetic, PGE2 substrate. Potency, µM, inactives show top-dose activity change, negative = inhibition, usual class: inhibitors. 4.3% of 150,000 active. AID 894, 2007; active means well fitted inhibition curve with a large enough effect, not every such curve was filed as active; inconclusive means small, poorly fitted or top-dose-only effect, or another doubt; inactive means no such curve, though single readings can be large or run the other way
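20 nM HPGD preincubated 15 min at room temperature with compound in 50 mM Tris-HCl pH 8, 0.01% Tween 20. Started with 1 mM NAD+ and 30 uM prostaglandin E2; NADH fluorescence (360/450 nm) read 5 times over 30-s intervals, last minus first.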
LMNA splice mod = qHTS Assay for Modulators of Lamin A Splicing. HeLa LMNA splicing GFP/RFP minigene ratio, 48 h. Potency, µM (top dose mostly 46.1 µM), for inactives: at the top dose ratio change, negative = inhibition, usual class: inhibitors. 0.01% of 200,000 active; active means well fitted inhibition curve with a large enough effect in the signal ratio, with a control signal flat, not every such curve was filed as active; inconclusive means small, poorly fitted or top-dose-only effect, or effect the other way, or a change in a side signal; the % refers to the signal ratio
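S3 HeLa cells stably expressing lamin A-EGFP splicing minigene plus DsRed2, 600 cells/well, 48 h compound exposure at 37C. Laser-scanning cytometry; analysed as GFP (500-530 nm)/RFP (575-640 nm) total intensity ratio; 0.5% DMSO vehicle.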
IMPase Li cell = qHTS Assay for Identifying the Cell-Membrane Permeable IMPase Inhibitors: Potentiation with Lithium; Potency, µM (series often up to 59.4 µM), inactives show at the highest dose activity, negative = IMPase inhibition, hits mostly inhibitors; CHO-M1 cells, IP1 TR-FRET (IP-One), carbachol + lithium; 0.35% of 210,000 active;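 further: IP1 builds up when IMPase is blocked and the TR-FRET signal falls; plate controls were basal vehicle for no effect and high inhibitor control for full effect; nearly all actives have a fitted effect of over 50% in size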
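IP1 accumulation measured by competitive TR-FRET in lysed CHO-M1 cells after 30 min compound exposure at 37C, with a small lithium addition to potentiate weak responses. Hill-equation AC50 from ratio and donor-channel data.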
Luc counter = Counterscreen for Luciferase (Kinase-Glo TM) Inhibition. Luciferin 4-monooxygenase (Photuris pensylvanica), Q27757. Kinase-Glo luciferase, ATP luminescence, 8 min. Potency, µM (series often up to 38.3 µM), for inactives: top-dose activity change, negative = inhibition, actives largely listed as inhibitors. 0.28% of 200,000 active. AID 1379, 2008; further: nearly all actives have a fitted effect of over 60% in size
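Compound is pinned into ATP-containing buffer (10 uM ATP, imidazole pH 7.2, 7 mM MgCl2). Kinase-Glo luciferase reagent is then added. Light output is recorded following an 8-min room-temperature incubation.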
Numbers without * were called inactive; ? = inconclusive; . = no result shown; [ ] = another dose, or the depositor's remark. Unless noted, the call rests on the fitted dose curve; in most records, active means well fitted curve in the direction sought with a large enough effect; inconclusive means small, poorly fitted or top-dose-only effect, or another doubt; inactive means no such curve, though single readings can be large; an effect the other way counts as inactive or inconclusive. Unless noted, on the % scale 0 is the no-effect control and ±100 the full control effect; potency means the concentration at half of the fitted maximal effect.

SMILES	ALDH1A1 block	HPGD block	LMNA splice mod	IMPase Li cell	Luc counter
O=C(Nc1ccc(-c2nnc3n2CCCCC3)cc1)c1cc2ccccc2o1	-1%	2.2µM*	-8%	-2%	-4%
Cc1ccc(/C=C/C(=O)Nc2cccc3ncccc23)o1	?	32µM*	-1%	2%	4%
COc1ccc(C(C)=O)cc1CSc1nc2cc(Cl)ccc2o1	25µM*	-26%	?	49%[38.3 µM]	-2%
CSc1nnc(-c2ccc(Cl)cc2Cl)o1	8%	-20%	-8%	-13%[38.3 µM]	-1%
CCN1C(=O)c2cccc3c(S(=O)(=O)Nc4ccccc4OC)ccc1c23	4.5µM*	-9%	?	24%[38.3 µM]	-1%
Cc1ccc(NC(=O)C(Nc2cccc(C)c2)c2ccccc2)cc1 (stereo not given)	28µM*	-13%	?	19%	-2%
CCOC(=O)c1cc(-c2ccccc2)sc1NC(=O)COC(=O)c1ccc(Cl)c(S(N)(=O)=O)c1	?	.	.	13µM*	-1%
COc1ccccc1CN1CCN(Cc2nc(Cc3ccccc3)no2)CC1	-2%	.	?	19%	3%
Cc1ccc(NNS(=O)(=O)c2ccc(C)cc2)cc1	6.3µM*	4µM*	8%	-3%[38.3 µM]	-1%
C/C(=N\NC(=O)c1ccccc1[N+](=O)[O-])c1ccc(Br)s1	3%	.	11%[46 µM]	2%	2%
COc1ccc(-c2nc3cnc(OC)nc3n(C3CC3)c2=O)cc1	?	?	.	13µM*	-7%
CCc1cccc2c(C(=O)CCl)c[nH]c12	8.9µM*	.	?	.	.
Fc1ccc(NC(=S)N2N=CCC2c2ccccc2)cc1 (stereo not given)	7.1µM*	-13%	21%	-8%[38.3 µM]	-28%
COc1cc(OC)c(NC(=S)Nc2cccc(C)c2)cc1Cl	?	16µM*	-12%	-4%	-1%
CCOC(=O)Cc1csc(/C(=N/O)C(N)=O)n1	28µM*	-12%	?	14%[38.3 µM]	3%
Cc1ccc(CN(Cc2ccco2)C(=S)NCC(=O)NC2CC2)cc1	?	.	.	-7%	-2%
CCC(=O)/C=C/C1C(C)=CCCC1(C)C (stereo not given)	13µM*	-7%	.	-6%	.
COC(=O)NC(/C=C/c1ccccc1)C(C(C)=O)C(=O)OC (stereo not given)	-3%	-9%	.	5%	-1%
Cc1c(C(=O)OCC(=O)Nc2ccc3c(c2)OCO3)cccc1[N+](=O)[O-]	8.9µM*	-11%	-17%	18%	-1%
Cc1oc(C(=O)Nc2ccc(C(=O)O)cc2)cc1COc1ccccc1	-7%	20µM*	?	17%[38.3 µM]	-3%
Cc1ccc(O)c(-c2cc(-c3cccc(Br)c3)n[nH]2)c1	-4%	.	.	2%	-2%
N#Cc1c(Nc2ccc(F)cc2)sc(C(=O)c2ccc(F)cc2)c1N	22µM*	?	6%	3%[38.3 µM]	-4%
CCN(CC)c1ccc2ccc(=O)oc2c1	?	.	4%[46 µM]	-4%	-5%
COc1ccc(-c2nc3c(c4c2C[C@H](c2ccccc2)OC4)CN(C(=O)Nc2cccc(C#N)c2)CC3)c(C)c1	?	-1%	?	-5%	-4%[7.66 µM]
Brc1cc(Oc2cc(Br)c(Br)c(Br)c2Br)c(Br)c(Br)c1Br	3%	-11%	.	-2%	.
SMILES	ALDH1A1 block	HPGD block	LMNA splice mod	IMPase Li cell	Luc counter
O=C(NCCOC(=O)c1ccc(Cl)cc1)c1cccnc1	-11%	-10%	7%	21%[38.3 µM]	3%
O=C(NCCSc1c[nH]c2ccccc12)c1c(F)cccc1F	-4%	.	.	6%	.
CC1CCN(S(=O)(=O)c2ccc(NC(=O)CSc3nnnn3C)cc2)CC1	0%	-5%	-7%	25%[38.3 µM]	4%
CCOc1ccc(C2C(C(=O)Nc3ccccc3)=C(C)Nc3nc(SCc4cccc(OC)c4)nn32)cc1 (stereo not given)	.	.	0%[46 µM]	.	.
Cc1oc(C(C)(C)C)cc1C(=O)N1CCN(C(c2ccccc2)c2ccccc2)CC1	8.9µM*	.	8%[46 µM]	.	.
O=C(CN1C(=O)S/C(=C/c2cccs2)C1=O)N1CCOCC1	-6%	-6%	7%	29%[38.3 µM]	-1%
COc1ccc(C)cc1NC(=O)C1CCCN(S(=O)(=O)c2ccc3c(c2)CCCN3C(C)=O)C1 (stereo not given)	.	.	-3%[46 µM]	.	.
O=C(/C=C/c1ccccc1)c1ccc(NC2=NCCCS2)cc1	-7%	14µM*	6%	7%	9%
CC1(C)NC(=O)N(CC(O)COc2cc3ccccc3cc2C(=O)N2CCCCC2)C1=O (stereo not given)	-11%	-11%	5%	4%[38.3 µM]	-5%
Cn1cc(C(=O)Nc2ccc(F)c(Cl)c2)cn1	13%	-5%	-5%	-4%	-2%
COc1ccc(S(=O)(=O)N2CCC(C(=O)N3CCc4ccccc4C3)CC2)cc1	?	35µM*	?	-2%[38.3 µM]	2%
CC(C)OC(=O)/C(=C\c1cccnc1)NC(=O)c1ccccc1	7%	.	?	2%	0%
COc1ccccc1CNC(=O)c1cccc(-c2ccccc2OC)n1	32µM*	7.9µM*	.	7%	1%[39.9 µM]
O=C(NCc1ccco1)C(=O)NCC1OCCCN1S(=O)(=O)c1ccc(Cl)cc1 (stereo not given)	?	.	?	19%	6%
COc1ccc(CCN2C(=O)CC(C(N)=O)SC2=Nc2ccccc2)cc1OC (stereo not given)	14µM*	-9%	11%	-1%[38.3 µM]	0%
CCOC(=O)c1cc(-c2ccccc2)sc1NC(=O)c1ccc(OC)cc1	?	3.5µM*	13%	1%[38.3 µM]	1%
COC(=O)C(C(=O)OC)c1ccc(-n2cccc2)cc1	?	.	.	12%	1%
COCCn1c(=O)c(-c2cccs2)nc2cnc(Oc3cccc(Cl)c3)nc21	?	?	.	15%	-1%
Cc1cccc(-c2nsc(SCC(=O)NCc3ccco3)n2)c1	?	?	?	-19%[38.3 µM]	-6%
O=C(O)/C=C/c1cn(-c2ncc(C(F)(F)F)cc2Cl)c2ccccc12	-15%	2µM*	13%	-9%[38.3 µM]	-5%
Cc1cccc(N(C)C(=O)CCS(=O)(=O)c2ccc3c(c2)oc(=O)n3C)c1	.	.	-21%[46 µM]	.	.
O=C(CC1CCCCC1)NCc1cn2ccsc2n1	10%	22µM*	7%	-10%[38.3 µM]	7%
Cc1ccc(C(=O)COC(=O)c2cccs2)cc1	-10%	28µM*	-3%	1%	?

Assay outcomes from PubChem.
